Assay results from PubChem BioAssay (NCI).
“And” between values parts separate entries of the source, which are not always exact repeats. Identical values can stand only once. The panel holds about 83,000 compounds, 20% with a hit somewhere; the sample as a whole holds those more often.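 Assay: single dose, 48 h. Readout: percent growth (0 = no net growth; negative = cell death). Active: <10.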 Values without a mark were called inactive. The source made the active and inactive calls.

Tested on: A498 renal
Assay: NCI-60 one-dose screen, 48 h (100 = growth as untreated, 0 = no growth, -100 = all killed)
Details: 10 µM unless noted
Description: Growth inhibition of the A498 human tumor cell line is measured as a screen for anti-cancer activity. Cells are grown in 96 well plates and exposed to the test compound for 48 hours. Compounds are tested at a single concentration, which is 10^-5 M for most compounds. The reported endpoint is percent growth (GI% or GIPRCNT), where numbers from 0 - 100% represent growth inhibition, and numbers from -100% - 0 represent cell death. For example, a value of 40 represents 60% growth inhibition. A value of 0 means no net growth occurred over the course of the experiment. A value of -40 indicates 40% of cells at the beginning of the experiment died by the end of the experiment. A value of -100 means all cells are dead at the end of the experiment.
NCI-60 Human Tumor Cell Lines Screen was performed using the standard one-dose NCI protocol, which is described in more detail at https://dtp.cancer.gov/discovery_development/nci-60/default.htm.
Compounds with GIPRCNT values below 10 were considered active. Activity score was based on GIPRCNT using the following formula: […]
Score is 0 for GIPRCNT values of 100 or above, 50 for GIPRCNT values of 0, and 100 for GIPRCNT values of -100.

Q: Which growth does the source give for `COc1ccc(NC(=O)Nc2nc3ccc([N+](=O)[O-])cc3s2)cc1` here?
A: The growth was 21.8%.

Q: Which growth does the source give for `CN(C)c1nc(NCCNS(=O)(=O)c2ccc(C(=O)/C=C/c3ccc(C(F)(F)F)cc3)cc2)nc(N2CCOCC2)n1` here?
A: The growth was 72.5%.

Q: For `S=C(Nc1ccccc1)Nc1ccc(OCc2nc3ccc(Cl)cc3[nH]2)cc1`, which growth is on record?
A: The growth was 110%.

Q: `CCCCCCCCc1ccc(C(=O)Nc2cccc(O)c2)cc1` was tested. Which growth did it give?
A: Its growth is 115%.

Q: With `Nc1cc2ccccc2c(=O)n1NC(=O)c1ccccc1` as the molecule, how does the growth read?
A: The growth was 145%.

Q: `C/C(=N/O)c1ccc(NC(=O)CSc2nnc(-c3ccc(-c4nc5ccc(Cl)cc5[nH]4)cc3)o2)cc1` was tested. Which growth did it give?
A: Its growth is 160%.

Q: `COC(=O)c1c(C(=O)OC)c2c3ccccc3c3ccccc3n2c1C(=O)C(F)(F)F` was tested. Which growth did it give?
A: Its growth is 138%.

Q: How did the growth turn out when `CN(C)c1nc(NCCNS(=O)(=O)c2ccc(C3=Nc4c(N)nc(N)nc4NC(c4ccc(C(F)(F)F)cc4)C3)cc2)nc(N2CCOCC2)n1` (stereo not given) was run?
A: The growth was 94.8%.

Q: With `COc1ccc2c(c1)N=c1c-2cc2c(O)[nH]c(=S)n2c1=O` as the molecule, how does the growth read?
A: Its growth is 105%.

Q: How did the growth turn out when `COc1c(B(O)O)cc(F)cc1-c1nc2ccc3[nH]ncc3c2c2c1COCC2` was run?
A: Its growth is 106%.

Q: Which growth does the source give for `O=C(Nc1ccc(-c2ccc3c(c2)NC(=O)/C3=C\c2ccc[nH]2)cc1)Nc1ccc(Cl)c(C(F)(F)F)c1` here?
A: Its growth is 39.2%.

Q: With `CCOc1ccccc1NC(=O)N/C(N)=N/c1nc2ccccc2s1` as the molecule, how does the growth read?
A: Its growth is 90.9%.

Q: With `CCOc1ccccc1[C@H]1C(C(=O)c2ccc(Cl)cc2)C2(N[C@@H]1c1ccccc1)C(=O)Nc1ccc(Br)cc12` (stereo not given in full) as the molecule, how does the growth read?
A: Its growth is -22.5% (active).

Q: `O=C(N/N=C/c1ccc(-c2cccc([N+](=O)[O-])c2)s1)c1[nH]c2ccc(Br)cc2c1-c1ccccc1` was tested. Which growth did it give?
A: The growth was 132%.

Q: Which growth does the source give for `O=C(N/N=C/c1ccsc1)c1[nH]c2ccc(Br)cc2c1-c1ccccc1` here?
A: Its growth is -48.1% (active).

Q: `COc1cc(CNC(=O)C[C@H](C)CCC=C(C)C)ccc1OCc1cn(-c2ccc(Br)cc2)nn1` was tested. Which growth did it give?
A: The growth was 105%.

Q: How did the growth turn out when `CCCCNc1ccc2c3c(cccc13)C(=O)N(c1cccc(-c3nn(-c4ccccc4)cc3-c3nc4ccccc4s3)c1)C2=O` was run?
A: The growth was 131%.

Q: Which growth does the source give for `Cc1oc(-c2ccccc2)nc1CN[C@@H]1C[C@@H]2C[C@H]([C@H]1C)C2(C)C` here?
A: Its growth is 31.6%.

Q: Which growth does the source give for `Cc1cc(C2(c3cc(C)c(OCC(O)CNc4c(C)n(C)n(-c5ccccc5)c4=O)cc3C(C)C)OC(=O)c3ccccc32)c(C(C)C)cc1OCC(O)CNc1c(C)n(C)n(-c2ccccc2)c1=O` (stereo not given) here?
A: The growth was 55.4%.

Q: For `S=C(NCCc1ccccc1)Nc1ccc(OCc2nc3ccc(Cl)cc3[nH]2)cc1`, which growth is on record?
A: The growth was 95.6%.

Q: Which growth does the source give for `N/C(=N\c1nc2ccccc2s1)NC(=O)Nc1ccccc1[N+](=O)[O-]` here?
A: Its growth is 89%.

Q: `COc1cc(/C=N/NC(=O)c2ccc(OCc3nc4ccc(C)cc4[nH]3)cc2)cc(OC)c1OC` was tested. Which growth did it give?
A: The growth was 116%.

Q: For `O=C(NNC(=O)c1ccc(OCc2nc3ccc(Cl)cc3[nH]2)cc1)Nc1ccc(Cl)c(C(F)(F)F)c1`, which growth is on record?
A: Its growth is 154%.

Q: Which growth does the source give for `O=C(CSc1nc2c(c(=O)[nH]1)CCCC2)Nc1ccccc1C(=O)O` here?
A: The growth was 173%.

Q: For `CSc1ccc(OCc2nc3ccccc3n2-c2cccc(NS(C)(=O)=O)c2)cc1`, which growth is on record?
A: Its growth is 137% and 153%.

Q: `COc1ccc(NC(=O)Cn2c(/C=C/c3ccc([N+](=O)[O-])cc3)nc3ccccc3c2=O)cc1` was tested. Which growth did it give?
A: The growth was 85.8%.

Q: Which growth does the source give for `NNc1ncnc2sc3c(c12)CCN(Cc1ccccc1)C3` here?
A: The growth was 93.7%.

Q: With `NS(=O)(=O)c1ccc(N2N=C(c3ccc(NC(=O)Nc4ccccc4)cc3)CC2c2ccc(Br)cc2)cc1` (stereo not given) as the molecule, how does the growth read?
A: Its growth is -79.4% (active).

Q: How did the growth turn out when `Nc1nnc(-c2cncc(Br)c2)c(-c2c[nH]c3ccc(Cl)cc23)n1` was run?
A: Its growth is 112%.

Q: `COc1c(B(O)O)cc(F)cc1-c1nc2c(F)cc3[nH]ncc3c2c2c1CCCC2` was tested. Which growth did it give?
A: The growth was -30.7% (active).

Q: Which growth does the source give for `CS(=O)(=O)Nc1cc(-c2ccc3ncnc(N4CCc5cc(F)c(Cl)cc54)c3c2)cnc1Cl` here?
A: Its growth is -36.5% (active).

Q: Which growth does the source give for `CC(C)(C)C(=O)C1CC(C#N)=C2C=Cc3c(ccc4ccccc34)N21` (stereo not given) here?
A: The growth was 144%.

Q: With `Cc1ccccc1Nc1nnc(-c2c[nH]c3ccccc23)o1` as the molecule, how does the growth read?
A: Its growth is 101%.

Q: How did the growth turn out when `Cc1ccc(Cl)cc1NC(=O)Nc1nc2ccc([N+](=O)[O-])cc2s1` was run?
A: Its growth is -21.7% (active).

Q: For `CN1CCN(c2ccc3c4c(cccc24)C(=O)N(c2cccc(-c4nn(-c5ccccc5)cc4-c4nc5ccccc5s4)c2)C3=O)CC1`, which growth is on record?
A: Its growth is 128%.

Q: Which growth does the source give for `O=C(N=Nc1c(O)[nH]c2ccc(Cl)cc12)c1ccc2nc(-c3ccc(Cl)cc3)[nH]c2c1` here?
A: Its growth is 47.8%.

Q: With `O=C(NN1C(=O)/C(=C/C=C/c2ccc([N+](=O)[O-])o2)SC1=S)c1ccc(O)cc1` as the molecule, how does the growth read?
A: Its growth is 14.6%.

Q: Which growth does the source give for `N/C(=N\c1nc2ccc([N+](=O)[O-])cc2s1)NC(=O)Nc1ccccc1Cl` here?
A: Its growth is -5.78% (active).

Q: Which growth does the source give for `COc1ccc(NC2=C(I)C(=O)C(C)=C(C)C2=O)cc1` here?
A: Its growth is 113%.

Q: Which growth does the source give for `Fc1ccc(N2CC(Cn3c(C(F)(F)F)cc4c(Cl)ncnc43)C2)c(F)c1` here?
A: Its growth is 130%.
